Here are results for 34 molecules from PubChem BioAssay (EPA / NIEHS).

SMILES strings stand for the structures. Where “and” joins values, the source holds several entries; their conditions need not be identical. Identical values can stand only once. More than one record can exist for a structure, and the calls need not agree. Calls of active or inactive are those of the source. Rule for the calls: active = hit-call score of the fitted dose curve at least 0.9, where 1 is the maximum; inactive = score below 0.9.

The first experiment in a line: ATG_TAL_CIS: Attagene CIS-FACTORIAL HepG2 Assay for human TAL Basal Promoter (AID 2282966).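 Note: background control endpoint measuring basal TAL promoter reporter mRNA not a specific factor.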 The following applies: HepG2 Attagene cis-factorial TAL promoter reporter; actives raise or lower the signal. In a few lines: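 HepG2 cells were transiently transfected with promoter-driven multiplexed reporter units and dosed for 24 h. Reporter mRNA was measured by RT-PCR with capillary electrophoresis fluorescence; bidirectional fits used DMSO as baseline, serving as a background control.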
On to `O=P(O)(O)OCCC(F)(F)C(F)(F)C(F)(F)C(F)(F)C(F)(F)C(F)(F)F`, for which the outcome was inactive.

As for `[Co]`, the result was inactive.

On to `O=C(CC(=O)C(F)(F)C(F)(F)F)C(F)(F)F`, for which the outcome was inactive.

On to `O=C(O)C(F)(F)C(F)(F)C(F)(F)C(F)(F)C(F)(F)C(F)(F)C(F)(F)C(F)(F)Cl`, for which the concentration at half-maximal activity (AC50) is 50 µM (active) and the call was inactive.

On to `FC(F)(F)C(F)(F)C(F)(F)C(F)(F)C(F)(F)C(F)(F)C(F)(F)Br`, for which the outcome was inactive.

On to `CCN(Cc1cccc(S(=O)(=O)O)c1)c1ccc(C(=C2C=CC(=[N+](CC)Cc3cccc(S(=O)(=O)O)c3)C=C2)c2ccc(O)cc2S(=O)(=O)[O-])cc1`, for which the molecule was called inactive.

On to `O=C(O)C(F)(F)C(F)(F)F`, for which the outcome was inactive.

Turning to `C#C[C@]1(O)CC[C@H]2[C@@H]3CCc4cc(OC)ccc4[C@H]3CC[C@@]21C`, the outcome was inactive.

As for `OCCCC(F)(F)C(F)(F)C(F)(F)F`, the outcome was inactive.

With `O=C(O)C(F)(F)C(F)(F)C(F)(F)C(F)(F)F`, the call was inactive.

For the molecule `O=C(O)C(F)(F)C(F)(F)C(F)(F)C(F)(F)C(F)(F)C(F)(F)C(F)(F)C(F)(F)C(F)(F)C(F)(F)C(F)(F)C(F)(F)C(F)(F)F`, the molecule was called inactive.

On to `O=C(O)C=C(C(F)(F)F)C(F)(F)F`, for which the call was inactive.

`O=S(=O)(O)c1ccc2ccccc2c1`: the call was inactive.

As for `CC/C=C\CCOC(=O)c1ccccc1`, the outcome was inactive.

Consider `CCCCOc1ccc(N)cc1`, for which the outcome was inactive.

For `CC(C)c1ccccc1N`, the outcome was inactive.

As to `CC/C=C\CCOC(C)=O`, the molecule was called inactive.

As for `COC(=O)C1CCC(C(=O)OC)CC1` (stereo not given), the molecule was classed as inactive.

Consider `FC(F)(F)C(F)(F)C(F)(F)C(F)(F)C(F)(F)C(F)(F)CCS`, for which the outcome was inactive.

Consider `O=C(O)C(F)(F)C(F)(F)C(F)(F)C(F)(F)C(F)(F)C(F)(F)C(F)(F)C(F)(F)C(F)(F)C(F)F`, for which the molecule was called inactive.

On to `c1ccc(B(c2ccccc2)c2ccccc2)cc1`, for which the molecule was called inactive.

On to `FC(F)(F)C(F)(F)C(F)(F)N(C(F)(F)C(F)(F)C(F)(F)F)C(F)(F)C(F)(F)C(F)(F)F`, for which the molecule was classed as inactive.

Take `O=S(=O)(O)C(F)(F)C(F)(F)C(F)(F)C(F)(F)C(F)(F)C(F)(F)C(F)(F)F`: the result was inactive.

Turning to `O=C(O)C(F)(F)C(F)(F)C(F)(F)F`, the call was inactive.

As for `COC(OC(C)=O)c1ccccc1` (stereo not given), the outcome was inactive.

For the molecule `OCCCC(F)(F)C(F)(F)C(F)(F)C(F)(F)C(F)(F)C(F)(F)C(F)(F)F`, the AC50 is 88.7 µM (active) and the outcome was inactive.

For `CCCCCCCCC(F)(F)C(F)(F)C(F)(F)C(F)(F)C(F)(F)C(F)(F)F`, the molecule was called inactive.

On to `FC(F)(F)C(F)(F)C(F)(F)CI`, for which the outcome was inactive.

`FC(F)(F)C(F)(F)C(F)(F)C(F)(F)C(F)(F)C(F)(F)C(F)(F)C(F)(F)F`: the call was inactive.

Take `Oc1ccc(Nc2ccccc2)cc1`: the result was inactive.

Consider `CCCCCC=O`, for which the molecule was classed as inactive.

For `CC(CCl)OP(=O)(OC(C)CCl)OC(C)CCl` (stereo not given), the call was inactive.

For `C=CC(F)(F)C(F)(F)C(F)(F)C(F)(F)C(F)(F)C(F)(F)C(F)(F)C(F)(F)C=C`, the call was inactive.

Turning to `O=S(=O)(OCCOC(F)(F)F)C(F)(F)F`, the outcome was inactive.

Another experiment can be described thus: ATG_TGFb_CIS: Attagene CIS-FACTORIAL HepG2 Assay for human Transforming Growth Factor (TGF) (AID 2282967). To be noted: HepG2 Attagene CIS TGFb reporter, mRNA transcription; actives raise or lower the signal. In a few lines: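 Bidirectional fitting relative to DMSO gave the endpoint. Underlying data: reporter mRNA from HepG2 cells carrying transiently transfected cis-regulated reporter constructs, harvested 24 h after dosing and analyzed by RT-PCR and capillary electrophoresis.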
Regarding `O=P(O)(O)OCCC(F)(F)C(F)(F)C(F)(F)C(F)(F)C(F)(F)C(F)(F)F`, the half-maximal activity concentration (AC50) is 70.1 µM (active).

`[Co]`: the result was inactive.

For `O=C(CC(=O)C(F)(F)C(F)(F)F)C(F)(F)F`, the call was inactive.

Consider `O=C(O)C(F)(F)C(F)(F)C(F)(F)C(F)(F)C(F)(F)C(F)(F)C(F)(F)C(F)(F)Cl`, for which the half-maximal activity concentration (AC50) is 74.7 µM (active) and 82.8 µM (active).

For the molecule `FC(F)(F)C(F)(F)C(F)(F)C(F)(F)C(F)(F)C(F)(F)C(F)(F)Br`, the result was inactive.

`CCN(Cc1cccc(S(=O)(=O)O)c1)c1ccc(C(=C2C=CC(=[N+](CC)Cc3cccc(S(=O)(=O)O)c3)C=C2)c2ccc(O)cc2S(=O)(=O)[O-])cc1`: the outcome was inactive.

On to `O=C(O)C(F)(F)C(F)(F)F`, for which the molecule was called inactive.

`C#C[C@]1(O)CC[C@H]2[C@@H]3CCc4cc(OC)ccc4[C@H]3CC[C@@]21C`: the AC50 was 139 µM (active).

Regarding `OCCCC(F)(F)C(F)(F)C(F)(F)F`, the molecule was classed as inactive.

For `O=C(O)C(F)(F)C(F)(F)C(F)(F)C(F)(F)F`, the outcome was inactive.

As to `O=C(O)C(F)(F)C(F)(F)C(F)(F)C(F)(F)C(F)(F)C(F)(F)C(F)(F)C(F)(F)C(F)(F)C(F)(F)C(F)(F)C(F)(F)C(F)(F)F`, the result was inactive.

For `O=C(O)C=C(C(F)(F)F)C(F)(F)F`, the outcome was inactive.

On to `O=S(=O)(O)c1ccc2ccccc2c1`, for which the molecule was classed as inactive.

In the case of `CC/C=C\CCOC(=O)c1ccccc1`, the call was inactive.

For the molecule `CCCCOc1ccc(N)cc1`, the outcome was inactive.

For `CC(C)c1ccccc1N`, the outcome was inactive.

As for `CC/C=C\CCOC(C)=O`, the molecule was classed as inactive.

For `COC(=O)C1CCC(C(=O)OC)CC1` (stereo not given), the molecule was called inactive.

For the molecule `FC(F)(F)C(F)(F)C(F)(F)C(F)(F)C(F)(F)C(F)(F)CCS`, the molecule was classed as inactive.

`O=C(O)C(F)(F)C(F)(F)C(F)(F)C(F)(F)C(F)(F)C(F)(F)C(F)(F)C(F)(F)C(F)(F)C(F)F`: the molecule was classed as inactive.

On to `c1ccc(B(c2ccccc2)c2ccccc2)cc1`, for which the result was inactive.

Regarding `FC(F)(F)C(F)(F)C(F)(F)N(C(F)(F)C(F)(F)C(F)(F)F)C(F)(F)C(F)(F)C(F)(F)F`, the call was inactive.

Take `O=S(=O)(O)C(F)(F)C(F)(F)C(F)(F)C(F)(F)C(F)(F)C(F)(F)C(F)(F)F`: the AC50 is 148 µM (active) and 81.5 µM (active).

`O=C(O)C(F)(F)C(F)(F)C(F)(F)F`: the call was inactive.

As to `COC(OC(C)=O)c1ccccc1` (stereo not given), the molecule was called inactive.

Take `OCCCC(F)(F)C(F)(F)C(F)(F)C(F)(F)C(F)(F)C(F)(F)C(F)(F)F`: the call was inactive.

In the case of `CCCCCCCCC(F)(F)C(F)(F)C(F)(F)C(F)(F)C(F)(F)C(F)(F)F`, the call was inactive.

`FC(F)(F)C(F)(F)C(F)(F)CI`: the outcome was inactive.

Take `FC(F)(F)C(F)(F)C(F)(F)C(F)(F)C(F)(F)C(F)(F)C(F)(F)C(F)(F)F`: the call was inactive.

As to `Oc1ccc(Nc2ccccc2)cc1`, the call was inactive.

For the molecule `CCCCCC=O`, the molecule was classed as inactive.

Consider `CC(CCl)OP(=O)(OC(C)CCl)OC(C)CCl` (stereo not given), for which the outcome was inactive.

Consider `C=CC(F)(F)C(F)(F)C(F)(F)C(F)(F)C(F)(F)C(F)(F)C(F)(F)C(F)(F)C=C`, for which the outcome was inactive.

Regarding `O=S(=O)(OCCOC(F)(F)F)C(F)(F)F`, the outcome was inactive.

The term AC50 denotes the concentration giving half of the maximal activity seen.
